From the supplement of paper PMC10849652
The full data set covers some 8,800 targets. This sample favours those with a hit. About 0.5% of all pairs of compound and target were hits.

How the values were obtained:
Experiment in all cases: log2 fold change, soluble protein after heating vs DMSO (PISA); higher = thermal stabilisation; K562 lysate, 10 uM; active = over 0.2 and 3.5 SD of the protein, either way, in both replicates (recomputed)
erlotinib = compound: C#Cc1cccc(Nc2ncnc3cc(OCCOC)c(OCCOC)cc23)c1 [erlotinib]
Procedure, shortened: (§1)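 Values give the log-two fold change in thermal stability against solvent controls, from duplicates. Crude K562 extract at 1 mg/mL protein, made by dounce homogenisation in PBS pH 7.4 with 1 mM MgCl2, was treated with 10 μM compound for 30 min. After 3 min heating across 48°C-58°C, aliquots were pooled, adjusted to 0.5% NP-40 at 4°C and centrifuged at 21,000xg for 90 min. The supernatant was measured by TMTpro 16plex LC-MS/MS with channel sums equalised.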

[1] = compound: C/C(=N\NC(=O)C1=CC(=CC=C1)S(=O)(=O)N2CCOCC2)/C3=C(C=CC(=C3)Cl)O
Procedure, shortened: as §1

[2] = compound: C1=CC(=CC=C1C2=NC3=C(N2)C=C(C=C3)C(=O)N)OC4=CC=C(C=C4)Cl
Procedure, shortened: as §1

[3] = compound: C1=CC2=C(C=CC(=C2)/C=C\3/C(=O)NC(=NCC4=CC=CS4)S3)N=C1
Procedure, shortened: as §1

[4] = compound: C1=CC2=NC=CN=C2C=C1/C=C/3\C(=O)NC(=O)S3
Procedure, shortened: as §1

[5] = compound: C1=CC=C(C=C1)C2=NC(=C(N2)C3=CC=NC=C3)C4=CC(=C(C=C4)Cl)O
Procedure, shortened: as §1

[6] = compound: C1=CC=C2C(=C1)C3=NNC4=CC=CC(=C43)C2=O
Procedure, shortened: as §1

[7] = compound: C1CCN(C1)C(=O)NC2=CC=CC(=C2)NC3=NC=C(C(=N3)NCCC4=CN=CN4)Br
Procedure, shortened: as §1

[8] = compound: C1CN(CCC1(CC2=CC=C(C=C2)Cl)N)C3=NC=NC4=C3C=CN4
Procedure, shortened: as §1

IRAK-1-4 Inhibitor I = compound: C1COCCN1CCN2C3=CC=CC=C3N=C2NC(=O)C4=CC(=CC=C4)[N+](=O)[O-] [IRAK-1-4 Inhibitor I]
Procedure, shortened: as §1

ibrutinib = compound: C=CC(=O)N1CCC[C@@H](n2nc(-c3ccc(Oc4ccccc4)cc3)c3c(N)ncnc32)C1 [ibrutinib]
Procedure, shortened: as §1

[9] = compound: CC(=O)c1cnc2ccc(-c3cc(Cl)c(O)c(Cl)c3)nc2c1N[C@H]1CC[C@H](CN(C)C)CC1
Procedure, shortened: as §1

ralimetinib = compound: CC(C)(C)Cn1c(N)nc2ccc(-c3[nH]c(C(C)(C)C)nc3-c3ccc(F)cc3)nc21 [ralimetinib]
Procedure, shortened: as §1

[10] = compound: CC(C)(O)CC(=O)NCCn1ccc2ncnc(Nc3ccc(Oc4cccc(C(F)(F)F)c4)c(Cl)c3)c21
Procedure, shortened: as §1

[11] = compound: CC(C)C1=C2N=C(C=C(N2N=C1)NCC3=CC=CC=C3)NCCCCCCN
Procedure, shortened: as §1

[12] = compound: CC1=C(C(CC(=O)N1)C2=CC=C(C=C2)C(F)(F)F)C(=O)NC3=C(C=C4C(=C3)C=NN4)F
Procedure, shortened: as §1

[13] = compound: CC1=C(C2=C(C=C1)C(=O)C3=CC=CC=C3N2CCCN)C
Procedure, shortened: as §1

[14] = compound: CC1=C(C=C(C=C1)NC(=O)C2=CC(=CC=C2)C(C)(C)C#N)NC3=CC4=C(C=C3)N=CN(C4=O)C
Procedure, shortened: as §1

[15] = compound: CC1=C(C=C(C=C1)NC(=O)C2=CC(=CC=C2)N(C)C)NC(=O)C3=CC=C(C=C3)O
Procedure, shortened: as §1

[16] = compound: CC1=CC=C(C=C1)SC2=C3C=C(SC3=CN=C2)C(=O)N
Procedure, shortened: as §1

Measured: log2 fold change

ANXA2 isoform 2 (UniProt P07355)
Sequence of UniProt P07355 (P07355 whole entry, looked up): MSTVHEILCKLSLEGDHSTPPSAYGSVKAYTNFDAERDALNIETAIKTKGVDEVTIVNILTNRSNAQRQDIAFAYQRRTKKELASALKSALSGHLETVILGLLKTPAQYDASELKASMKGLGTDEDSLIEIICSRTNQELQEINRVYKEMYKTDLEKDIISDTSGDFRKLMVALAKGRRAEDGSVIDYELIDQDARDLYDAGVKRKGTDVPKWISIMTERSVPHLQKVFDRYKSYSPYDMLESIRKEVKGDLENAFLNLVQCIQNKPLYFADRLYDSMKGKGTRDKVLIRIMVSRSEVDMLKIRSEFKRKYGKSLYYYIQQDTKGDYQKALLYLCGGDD
inactive: erlotinib -0.009 | [1] 0.041 | [2] 0.023 | [3] -0.003 | [4] 0.003 | [5] 0.004 | [6] 0.025 | [7] -0.006 | [8] -0.001 | IRAK-1-4 Inhibitor I -0.01 | ibrutinib -0.013 | [9] 0.012 | ralimetinib -0.009 | [10] 0.033 | [11] -0.01 | [12] 0.006 | [13] 0.048 | [14] -0.024 | [15] -0.01 | [16] 0.013

ADD1 isoform 3 (UniProt P35611)
Sequence of UniProt P35611 (P35611 whole entry, looked up): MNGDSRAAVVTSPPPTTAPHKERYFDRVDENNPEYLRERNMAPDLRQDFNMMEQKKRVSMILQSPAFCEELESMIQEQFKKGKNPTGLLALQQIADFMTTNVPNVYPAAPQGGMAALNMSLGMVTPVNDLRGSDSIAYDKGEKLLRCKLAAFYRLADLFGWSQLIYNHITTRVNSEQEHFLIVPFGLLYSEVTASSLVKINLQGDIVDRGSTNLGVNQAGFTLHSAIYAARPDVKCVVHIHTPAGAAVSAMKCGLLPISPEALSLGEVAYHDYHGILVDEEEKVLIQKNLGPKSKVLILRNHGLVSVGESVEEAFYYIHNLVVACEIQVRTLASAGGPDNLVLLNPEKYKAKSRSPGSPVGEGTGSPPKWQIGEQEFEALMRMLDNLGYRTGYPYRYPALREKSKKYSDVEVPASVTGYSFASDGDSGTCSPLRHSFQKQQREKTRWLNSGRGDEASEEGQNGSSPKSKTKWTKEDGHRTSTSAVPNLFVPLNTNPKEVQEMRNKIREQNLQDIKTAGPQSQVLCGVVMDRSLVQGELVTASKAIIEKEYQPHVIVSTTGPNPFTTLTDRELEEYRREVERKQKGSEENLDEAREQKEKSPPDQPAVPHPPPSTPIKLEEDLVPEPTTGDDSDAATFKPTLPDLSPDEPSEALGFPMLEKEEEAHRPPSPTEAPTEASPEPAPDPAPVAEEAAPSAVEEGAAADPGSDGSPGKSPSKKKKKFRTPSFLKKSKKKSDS
inactive: erlotinib -0.027 | [1] 0 | [2] 0.033 | [3] 0.011 | [4] -0.01 | [5] -0.004 | [6] 0.011 | [7] -0.015 | [8] -0.014 | IRAK-1-4 Inhibitor I -0.021 | ibrutinib -0.006 | [9] -0.009 | ralimetinib 0 | [10] -0.01 | [11] -0.005 | [12] 0.007 | [13] -0.038 | [14] 0.005 | [15] -0.009 | [16] -0.019

ANKRD27 (UniProt Q96NW4)
Sequence of UniProt Q96NW4 (Q96NW4 whole entry, looked up): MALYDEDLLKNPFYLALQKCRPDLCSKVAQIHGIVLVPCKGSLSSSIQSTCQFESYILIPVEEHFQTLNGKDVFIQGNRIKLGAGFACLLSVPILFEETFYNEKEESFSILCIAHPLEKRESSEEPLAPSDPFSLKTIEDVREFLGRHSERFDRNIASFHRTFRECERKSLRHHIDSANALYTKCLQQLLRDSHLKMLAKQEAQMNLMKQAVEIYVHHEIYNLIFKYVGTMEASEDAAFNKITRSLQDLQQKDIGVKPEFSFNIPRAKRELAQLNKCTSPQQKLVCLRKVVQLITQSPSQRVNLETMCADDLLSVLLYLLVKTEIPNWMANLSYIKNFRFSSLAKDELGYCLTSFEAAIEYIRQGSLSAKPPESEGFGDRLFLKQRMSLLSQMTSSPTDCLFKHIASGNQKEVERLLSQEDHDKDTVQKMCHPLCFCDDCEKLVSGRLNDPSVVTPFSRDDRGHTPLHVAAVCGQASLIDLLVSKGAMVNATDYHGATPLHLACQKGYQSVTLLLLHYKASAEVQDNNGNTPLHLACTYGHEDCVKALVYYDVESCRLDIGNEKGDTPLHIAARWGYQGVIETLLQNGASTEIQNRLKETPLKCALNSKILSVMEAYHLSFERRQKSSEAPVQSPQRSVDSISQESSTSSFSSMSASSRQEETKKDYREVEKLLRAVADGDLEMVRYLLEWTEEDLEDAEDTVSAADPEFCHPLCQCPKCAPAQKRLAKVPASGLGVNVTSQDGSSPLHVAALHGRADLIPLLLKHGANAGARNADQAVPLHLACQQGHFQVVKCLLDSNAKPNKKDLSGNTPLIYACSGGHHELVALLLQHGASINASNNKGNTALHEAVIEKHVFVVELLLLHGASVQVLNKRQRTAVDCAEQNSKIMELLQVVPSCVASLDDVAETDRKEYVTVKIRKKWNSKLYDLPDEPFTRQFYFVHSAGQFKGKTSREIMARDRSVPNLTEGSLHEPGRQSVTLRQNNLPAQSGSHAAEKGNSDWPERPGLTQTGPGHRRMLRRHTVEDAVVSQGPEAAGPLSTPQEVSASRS
inactive: erlotinib 0.087 | [1] -0.025 | [2] 0.07 | [3] 0.04 | [4] -0.033 | [5] 0.02 | [6] -0.094 | [7] -0.036 | [8] 0 | IRAK-1-4 Inhibitor I 0.014 | ibrutinib 0.016 | [9] -0.003 | ralimetinib -0.028 | [10] -0.009 | [11] 0.032 | [12] 0.033 | [13] -0.014 | [14] 0.089 | [15] 0.013 | [16] -0.102

ARHGEF1 (UniProt M0QZR4)
inactive: erlotinib 0.018 | [1] 0.024 | [2] -0.023 | [3] 0.002 | [4] 0.027 | [5] 0.001 | [6] -0.041 | [7] -0.004 | [8] -0.022 | IRAK-1-4 Inhibitor I -0.031 | ibrutinib -0.009 | [9] -0.001 | ralimetinib 0.009 | [10] -0.008 | [11] 0.019 | [12] -0.015 | [13] 0.007 | [14] 0.002 | [15] 0.015 | [16] 0.005

ABCF3 (UniProt Q9NUQ8)
Sequence of UniProt Q9NUQ8 (Q9NUQ8 whole entry, looked up): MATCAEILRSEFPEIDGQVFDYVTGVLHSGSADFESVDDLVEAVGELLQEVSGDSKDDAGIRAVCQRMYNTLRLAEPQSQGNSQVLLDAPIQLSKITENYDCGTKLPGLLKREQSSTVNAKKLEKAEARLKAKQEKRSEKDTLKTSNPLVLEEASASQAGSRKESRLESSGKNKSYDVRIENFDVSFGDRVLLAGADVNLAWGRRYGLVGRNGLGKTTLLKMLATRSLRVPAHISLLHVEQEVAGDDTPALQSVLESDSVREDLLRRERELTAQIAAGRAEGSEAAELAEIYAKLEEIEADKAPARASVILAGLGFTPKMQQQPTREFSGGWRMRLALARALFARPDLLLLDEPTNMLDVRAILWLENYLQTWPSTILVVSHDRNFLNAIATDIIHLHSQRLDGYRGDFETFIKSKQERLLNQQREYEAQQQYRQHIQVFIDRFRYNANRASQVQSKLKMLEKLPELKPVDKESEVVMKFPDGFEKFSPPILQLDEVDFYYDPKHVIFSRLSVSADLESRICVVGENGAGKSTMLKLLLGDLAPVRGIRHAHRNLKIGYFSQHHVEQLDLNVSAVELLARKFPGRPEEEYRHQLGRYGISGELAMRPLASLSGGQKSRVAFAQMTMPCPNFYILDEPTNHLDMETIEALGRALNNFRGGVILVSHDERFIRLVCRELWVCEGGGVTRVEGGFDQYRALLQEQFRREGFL
inactive: erlotinib 0.005 | [1] 0.013 | [2] -0.049 | [3] 0.011 | [4] 0.009 | [5] -0.011 | [6] -0.065 | [7] 0.022 | [8] -0.033 | IRAK-1-4 Inhibitor I -0.037 | ibrutinib 0.008 | [9] 0.035 | ralimetinib 0.067 | [10] 0.046 | [11] -0.013 | [12] 0.009 | [13] -0.012 | [14] -0.02 | [15] 0.018 | [16] 0.001

ARMC6 (UniProt Q6NXE6)
Sequence of UniProt Q6NXE6 (Q6NXE6 whole entry, looked up): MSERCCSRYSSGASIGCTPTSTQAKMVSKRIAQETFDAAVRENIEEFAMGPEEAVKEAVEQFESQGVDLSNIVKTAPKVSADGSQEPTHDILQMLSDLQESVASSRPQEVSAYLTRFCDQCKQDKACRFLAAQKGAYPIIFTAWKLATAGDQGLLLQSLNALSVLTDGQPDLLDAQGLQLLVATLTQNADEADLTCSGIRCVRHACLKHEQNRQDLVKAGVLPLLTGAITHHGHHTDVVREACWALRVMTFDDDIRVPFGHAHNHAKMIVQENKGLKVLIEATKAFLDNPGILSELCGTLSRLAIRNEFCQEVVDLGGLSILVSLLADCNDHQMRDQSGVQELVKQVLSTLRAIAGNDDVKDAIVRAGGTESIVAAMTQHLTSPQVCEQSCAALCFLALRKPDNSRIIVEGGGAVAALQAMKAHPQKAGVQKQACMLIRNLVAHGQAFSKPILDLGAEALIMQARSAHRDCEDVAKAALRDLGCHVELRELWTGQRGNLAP
inactive: erlotinib 0.012 | [1] -0.026 | [2] -0.093 | [3] 0.022 | [4] 0.04 | [5] 0.006 | [6] -0.027 | [7] 0.021 | [8] -0.031 | IRAK-1-4 Inhibitor I -0.005 | ibrutinib 0.023 | [9] 0.005 | ralimetinib 0.007 | [10] -0.005 | [11] 0.002 | [12] -0.013 | [13] 0.001 | [14] -0.011 | [15] 0.016 | [16] 0

ADRM1 (UniProt Q16186)
Sequence of UniProt Q16186 (Q16186 whole entry, looked up): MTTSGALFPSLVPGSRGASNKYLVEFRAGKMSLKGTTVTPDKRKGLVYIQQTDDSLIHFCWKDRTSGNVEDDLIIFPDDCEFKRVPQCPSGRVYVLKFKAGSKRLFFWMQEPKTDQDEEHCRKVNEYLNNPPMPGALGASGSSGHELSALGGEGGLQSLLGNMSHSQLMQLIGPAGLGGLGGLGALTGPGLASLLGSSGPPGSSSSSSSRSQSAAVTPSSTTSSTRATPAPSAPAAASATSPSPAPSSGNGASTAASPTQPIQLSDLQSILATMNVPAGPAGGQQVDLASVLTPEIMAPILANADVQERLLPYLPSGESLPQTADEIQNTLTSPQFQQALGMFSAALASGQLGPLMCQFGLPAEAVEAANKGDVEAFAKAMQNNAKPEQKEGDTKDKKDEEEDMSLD
inactive: erlotinib 0.007 | [1] -0.006 | [2] 0.007 | [3] -0.026 | [4] -0.016 | [5] 0.018 | [6] -0.088 | [7] 0.012 | [8] 0.007 | IRAK-1-4 Inhibitor I 0.026 | ibrutinib 0.005 | [9] -0.009 | ralimetinib 0.027 | [10] -0.007 | [11] 0.026 | [12] -0.028 | [13] -0.011 | [14] 0.019 | [15] 0.012 | [16] -0.01
